Molecules are shown by their SMILES. The panel holds about 83,000 compounds, 20% with a hit somewhere; the sample as a whole holds those more often.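 Step 1: grow cells in 96-well plates. Step 2: add test compound at a single concentration. Step 3: incubate 48 h. Step 4: record percent growth.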 Unmarked numbers belong to inactive results. Activity calls are given as the source filed them.

This test has as its system ACHN renal. The experiment in a line: NCI-60 one-dose screen, 48 h (100 = growth as untreated, 0 = no growth, -100 = all killed). The settings on record: 10 µM unless noted. As to the method: Growth inhibition of the ACHN human tumor cell line is measured as a screen for anti-cancer activity. Cells are grown in 96 well plates and exposed to the test compound for 48 hours. Compounds are tested at a single concentration, which is 10^-5 M for most compounds. The reported endpoint is percent growth (GI% or GIPRCNT), where numbers from 0 - 100% represent growth inhibition, and numbers from -100% - 0 represent cell death. For example, a value of 40 represents 60% growth inhibition. A value of 0 means no net growth occurred over the course of the experiment. A value of -40 indicates 40% of cells at the beginning of the experiment died by the end of the experiment. A value of -100 means all cells are dead at the end of the experiment.
NCI-60 Human Tumor Cell Lines Screen was performed using the standard one-dose NCI protocol, which is described in more detail at https://dtp.cancer.gov/discovery_development/nci-60/default.htm.
Compounds with GIPRCNT values below 10 were considered active. Activity score was based on GIPRCNT using the following formula: […]
Score is 0 for GIPRCNT values of 100 or above, 50 for GIPRCNT values of 0, and 100 for GIPRCNT values of -100.
Consider `CN(C)CC(C(=O)Cc1ccccc1)c1ccccc1` (stereo not given), for which the growth was 102%.
For `CC1=C(CNO)C2=C(C)C3(CC3)[C@@](C)(O)C(=O)C2=C1` the value was -48.3% (active); for `C[C@]12CCc3nc(Nc4ccccc4F)sc3C1=CC[C@@H]1[C@@H]2CC[C@]2(C)C(=O)CC[C@@H]12`, 9.9% (active); for `O=NN1CCCc2cccc(O)c21`, 17.2%.
For the molecule `CC(=O)Nc1ccc(NC(=O)c2ccc([As](O)O)cc2)cc1`, the growth was 105%.
Consider `CC(C)(NC(=O)O[C@@H]1CN2CCC1CC2)c1csc(-c2ccc(F)cc2)n1`, for which the growth was 98.4%.
As for `O=C(N/N=C\c1ccc(N(CCCl)CCCl)cc1)c1cccc([N+](=O)[O-])c1`, the growth was 94.4%.
With `[Au+].[N-]=C=O.c1ccc(CN2[CH-]N(Cc3ccccc3)C(c3ccccc3)=C2c2ccccc2)cc1`, the growth is 93.2%.
In the case of `CCOC(=O)[C@@H](C)C[C@H](Cc1ccccc1)NC(=O)c1csc([C@@H](C[C@H](C(C)C)N(C)C(=O)[C@@H](NC(=O)[C@H]2CCCCN2C)C(C)(C)CC)OC(C)=O)n1`, the growth is 2.48% (active).
For `CC[C@H](NC(=O)[C@H]1CCCCN1C)C(=O)N(C)[C@H](C[C@@H](OC(C)=O)c1nc(C(=O)N[C@@H](Cc2ccccc2)C[C@H](C)C(=O)O)cs1)C(C)C` the value was 34.4%.
Consider `COC(=O)[C@H](Cc1ccccc1)NC(=O)c1csc([C@@H](C[C@H](C(C)C)N(C)C(=O)[C@@H](NC(=O)[C@H]2CCCN2C)C2CC2)OC(C)=O)n1`, for which the growth is 39.9%.
To `CC(CC1CCCCC1)NCc1ccccc1` (stereo not given) belongs 96.1%; to `CNC12C3C4C1C1C2C3C41C(=O)N[C@H](C(=O)N(C)[C@H](C[C@@H](OC(C)=O)c1nc(C(=O)N[C@@H](Cc2ccccc2)C[C@H](C)C(=O)OC)cs1)C(C)C)C1CC1` (stereo not given in full), 23.2%; to `O=C(Nc1ccc([As]=[As]c2ccc(NC(=O)c3ccccc3)cc2)cc1)c1ccccc1` (stereo not given), -92.4% (active).
To `Oc1c(O)c(Cl)c(Cl)c(Cl)c1Cl` belongs 32.2%.
For `CCCCCCCCCCCCCCCCCC1OC[C@H](COC(=O)O[C@@H](C(=O)O[C@H]2C[C@@]3(O)[C@@H](OC(=O)c4ccccc4)[C@@H]4[C@]5(OC(C)=O)CO[C@@H]5C[C@H](O)[C@@]4(C)C(=O)[C@H](OC(C)=O)C(=C2C)C3(C)C)[C@@H](NC(=O)c2ccccc2)c2ccccc2)O1` (stereo not given in full) the value was 96.2%.
Regarding `COC(=O)[C@@H](C)C[C@H](Cc1ccccc1)NC(=O)c1csc([C@@H](C[C@H](C(C)C)N(C)C(=O)C2(NC(=O)[C@H]3CCCCN3C)CCC2)OC(C)=O)n1`, the growth was 28.8%.
To `COC(=O)C1OC(Oc2ccc(N(CCCl)CCCl)cc2)C(OC(C)=O)C(OC(C)=O)C1OC(C)=O` (stereo not given) belongs 27.4%; to `COC(=O)[C@@H](C)C[C@H](Cc1ccccc1)NC(=O)c1nc([C@@H](C[C@H](C(C)C)N(C)C(=O)[C@@H](NC(=O)[C@H]2CCCCN2C)C(C)C)OC(C)=O)sc1C(C)C`, 18.4%; to `N/C(=N/N=C/c1ccncc1)N[N+](=O)[O-]`, 101%.
As for `O=C(O)C1C(C(=O)O)C2(Cl)C(Cl)=C(Cl)C1(Cl)C2(Cl)Cl.[Hg]` (stereo not given), the growth was 99%.
For the molecule `COC(=O)[C@@H](C)C[C@H](Cc1ccccc1)NC(=O)c1csc([C@@H](C[C@H](C(C)C)N(C)C(=O)[C@H](C)NC(=O)[C@H]2CCCN2C)OC(C)=O)n1`, the growth is 68.6%.
For `O=C(N/N=C\c1ccc(N(CCCl)CCCl)cc1Cl)c1cccnc1` the value was 98.5%; for `Nc1ccc(-c2nc3cc(F)ccc3[se]2)cc1F`, 30.3%; for `CC(C)[C@@H]1NC(=O)[C@]2(C)CSC(=N2)c2csc(n2)CNC(=O)C[C@@H](/C=C/CCS)OC1=O`, 5.8% (active).
In the case of `CCC1CC(O)c2c(O)c3c(c(O)c2C1O)C(=O)c1cccc(O)c1C3=O` (stereo not given) (tested in a mixture with another compound), the growth was -18.1% (active).
To `CC(=O)O[C@H](C[C@H](C(C)C)N(C)C(=O)[C@@H](NC(=O)[C@H]1CCCCN1C)C(C)C)c1nc(C(=O)N[C@@H](Cc2ccccc2)C[C@H](C)C(=O)O)c(C)s1` belongs 26.6%; to `O=C(c1ccccc1O)c1[nH]c(Cl)c(Cl)c1-n1c(C(=O)c2ccccc2O)cc(Cl)c1Cl`, -9.76% (active); to `CCCCN1CCCC[C@@H]1C(=O)N[C@H](C(=O)N(C)[C@H](C[C@@H](OC(C)=O)c1nc(C(=O)NC2CCC(C(=O)OC)CC2)cs1)C(C)C)C(C)C` (stereo not given in full), 54.8%.
To `COC(=O)[C@@H](C)C[C@H](Cc1ccccc1)NC(=O)c1csc([C@@H](C[C@H](C(C)C)N(C)C(=O)[C@@H](NC(=O)[C@H]2CCCN2C)C2CC2)OC(C)=O)n1` belongs 20.8%; to `CCC1(C(C)C)C(=O)NC(=S)NC1=O`, 98.5%.
Regarding `CN(C)C1C(=O)C(C(N)=O)=C(O)C2(O)C(=O)C3=C(O)c4c(O)cccc4C(C)(O)C3CC12.[Cl][Sb]([Cl])[Cl]` (stereo not given), the growth is 59%.
On to `Cc1c2cc(Cl)c3ccccc3c2c[n+]2ccccc12`, for which the growth was 92.2%.
Consider `CCOC(=O)[C@@H](C)C[C@H](Cc1ccccc1)NC(=O)c1csc([C@@H](C[C@H](C(C)C)N(C)C(=O)[C@H](CC)NC(=O)[C@H]2CCCCN2C)OC(C)=O)n1`, for which the growth was 25.9%.
As for `CN1CC(=O)N(O)C1(C)c1cccnc1` (stereo not given), the growth was 102%.
Turning to `C=C1[C@@H](C)[C@H]2[C@H](Cc3ccccc3)NC(=O)[C@]23[C@@H](O)/C=C/[C@@](C)(O)C(=O)[C@@H](C)C/C=C/[C@H]3[C@@H]1O`, the growth is 45.6%.
For `O=C(CN1CCN(C(=O)c2ccco2)CC1)Nc1ccc(Cl)cc1C(=O)c1ccccc1Cl` the value was 81.3%; for `CN(CCCCN(C)CCOS(C)(=O)=O)CCOS(C)(=O)=O`, 24.9%; for `C#Cc1ccc2c(c1)C(c1ccccc1F)=NCC(=O)N2C`, 56.9%.
For `[Cl][Hg][n]1c(-c2ccco2)nc2ccccc21`, the growth is 96.6%.

The values above are taken from PubChem BioAssay (NCI).
